High-throughput results: PubChem BioAssay, Paczesny and Yang Labs, IUPUI and University of Michigan
ST2 inh: inhibitors of human ST2 (IL1RL1) binding to IL-33, primary screen, biochemical, AlphaLISA; AID 1259354, 2018; Interleukin-1 receptor-like 1 (Homo sapiens), Q01638; inhibition, % for hits at 17 µM; actives 2.3% (n = 78,000); AlphaLISA ST2-Fc/biotin-IL-33 interaction, 1 h; in the data active = inhibition above about 30%
Target sequence (Q01638 whole entry, looked up): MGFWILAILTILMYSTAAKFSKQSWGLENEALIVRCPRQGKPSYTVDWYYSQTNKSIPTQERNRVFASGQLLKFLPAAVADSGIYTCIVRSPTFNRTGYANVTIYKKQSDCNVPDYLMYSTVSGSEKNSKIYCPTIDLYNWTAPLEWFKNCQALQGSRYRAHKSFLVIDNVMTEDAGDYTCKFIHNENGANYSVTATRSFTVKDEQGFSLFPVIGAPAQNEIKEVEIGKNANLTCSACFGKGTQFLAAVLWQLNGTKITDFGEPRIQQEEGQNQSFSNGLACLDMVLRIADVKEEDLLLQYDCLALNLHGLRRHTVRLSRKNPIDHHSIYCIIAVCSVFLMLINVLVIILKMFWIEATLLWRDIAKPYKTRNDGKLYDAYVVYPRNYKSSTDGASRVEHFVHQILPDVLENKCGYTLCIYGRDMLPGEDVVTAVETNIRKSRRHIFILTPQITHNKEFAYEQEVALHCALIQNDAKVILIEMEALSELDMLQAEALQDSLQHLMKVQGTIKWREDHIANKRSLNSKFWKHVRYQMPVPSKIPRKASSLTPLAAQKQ
Numbers stand for hits; - = inactive. The full list was thinned out, with hits kept by preference.

SMILES | ST2 inh
CSC1=N/C(=C\c2cc(Br)ccc2OCC(=O)O)C(=O)S1 | -
C[C@@H]1CC[C@@]2(C)C(CO)=CCC[C@@H]2[C@@]1(C)CC/C(=C/C(=O)O)CO | 36%
CC1(C)CC(NCN(C2CC(C)(C)NC(C)(C)C2)C2CC(C)(C)NC(C)(C)C2)CC(C)(C)N1 | -
CC(=O)NCCc1n[nH]c(Cc2ccccc2)n1 | -
COc1cc2c(C(=O)NC3CCCCC3)cn(CC(C)C)c(=O)c2cc1OC | -
CC(C)SC1=NN2CCCC(=O)N=C2S1 | -
Cc1ccc(NS(=O)(=O)c2cccc3c2C(=O)c2ccccc2C3=O)c(C)c1 | 64%
CCOc1ccccc1CCCNc1nc(C)nc2c1CCNC2 | -
CCOc1ccc(NCC(=O)c2ccc(Br)cc2)cc1 | -
CC(=O)N1CCN(C(=O)c2c(-c3ccccc3)nn(-c3ccccc3)c2C)CC1 | -
CCOC(=O)C1=C(C)NC2=C(C(=O)c3ccccc32)C1c1ccc(OCC)c(OC)c1 (stereo unspecified) | -
CC1=NN(c2cc(C(=O)O)cc(C(=O)O)c2)C(=O)/C1=C\c1ccc(N(C)C)cc1 | 76.0%
Cc1n[nH]c(C)c1S(=O)(=O)N1CCN(c2ccccn2)CC1 | -
Cc1cccc(C(=O)Nc2ccc(NC(=O)c3ccc(C)c([N+](=O)[O-])c3)cc2)c1 | 32%
Cc1ccc(N2C(=O)c3cccc([N+](=O)[O-])c3C2=O)cc1Cl | -
CCOC(=O)c1c(N)n(-c2ccc(C)cc2C)c2nc3ccccc3nc12 | -
N#CSCc1ccc([N+](=O)[O-])cc1 | -
COc1ccc(NCC(O)Cn2c(C)c(C)c3ccccc32)cc1 (stereo unspecified) | 32.0%
CC(Oc1ccccc1)C(=O)N(c1ccc(F)cc1)C1C=CS(=O)(=O)C1 (stereo unspecified) | -
COc1c(Cl)cc(Cl)cc1/C=C1\N=C(c2ccccc2)OC1=O | -
Cc1ccc(-c2noc(COc3ccccc3Cl)n2)cc1 | -
COc1ccccc1NC(=O)c1cccc(C)c1 | -
COCCn1cc(C(=O)NC(C)C)c2c3ccccc3n(C)c2c1=O | -
COc1cccc(C2=Nn3c(nnc3-c3ccccc3)SC2)c1 | -
CC(=C/c1ccccc1)/C=C1/SC(=O)N(c2ccc(O)cc2)C1=O | 45.0%
SMILES | ST2 inh
COc1ccc(N2CN=c3s/c(=C\c4ccc(OC)c(OC)c4)c(=O)n3C2)cc1 | 35.0%
CC1(C)CC(N2C(=O)OC(C)([C@H]3CC4C=CC3C4)C2(C)O)CC(C)(C)N1 (stereo partly specified) | 98.0%
c1ccc(N2CCN(Cc3ccco3)CC2)cc1 | -
COc1ccc(C2=NN(CN3C(=O)C(=O)c4ccccc43)C(c3ccc(C)cc3)C2)cc1 (stereo unspecified) | 43%
Cc1cc(C)cc(C(=O)N2CCN=C2SCc2cccnc2)c1 | -
COc1ccc(OC)c(CNC(=O)c2cc(-c3cccs3)nc3ccccc23)c1 | -
CN(C)S(=O)(=O)c1ccc(C(=O)N2CCN=C2SCc2cccnc2)cc1 | -
COc1cccc(NC(=O)CN(c2cccc(Br)c2)S(C)(=O)=O)c1 | -
O=C(N=c1scc(-c2ccccc2)n1-c1ccccc1)c1ccco1 | -
O=C(NCCSc1c(-c2ccccc2)[nH]c2ccccc12)C1CC1 | -
Cc1ccc(-c2noc(CCC(=O)N3CCCCC3)n2)cc1 | -
O=C1CCCC2=C1C(c1ccc(OCc3ccc([N+](=O)[O-])cc3)cc1)C1=C(CCCC1=O)N2 | -
Cc1nc(S(=O)(=O)c2ccccc2)c(N2CCCCC2)o1 | -
COc1ccc(-c2csc(/C(C#N)=C\Nc3cccc(C(F)(F)F)c3)n2)cc1OC | -
Cc1ccc(NC2CCCN(C(=O)c3cc(=O)c4ccccc4o3)C2)cc1C (stereo unspecified) | -
Cc1nn(CCCC(=O)Nc2cccc(Cl)c2)c(C)c1[N+](=O)[O-] | -
Cc1n[nH]c(C)c1CCCNC1CCN(c2ccc3c(c2)OCO3)CC1 | -
COC(=O)[C@@H]1Cc2ncn(Cc3ccc(Cl)cc3)c2CN1C(=O)C1CCCCC1 | -
Cc1ccc(CNC(=O)NCCc2nc3cccnc3n2Cc2ccc(C)cc2)cc1 | -
COc1cc(CN2CCN(c3ccccn3)CC2)cc(Br)c1O | -
CCOc1ccc(N=C(c2cccc([N+](=O)[O-])c2)N2CCOCC2)cc1 | -
CCCn1cnnc1CN(C)Cc1cc2n(n1)CCNC2 | -
O=c1oc2ccccc2cc1-c1csc(Nc2ncccn2)n1 | 34.0%
CCCN1CCN(c2ncnc3sc(C(=O)O)c(C)c23)CC1 | -
CCn1cc(S(=O)(=O)CC(=O)NC2CCCCC2)c2ccccc21 | -
SMILES | ST2 inh
C=C(C)c1cccc(C(C)(C)NC(=O)N2CCN(c3ccccc3)CC2)c1 | -
N#CC1=C(SCc2ccccc2)NC(=O)C(C#N)C12CCCCC2 (stereo unspecified) | -
O=c1oc2ccc(Br)cc2cc1-c1nc(-c2cccs2)cs1 | 30.0%
COc1ccccc1CNC(=O)C1CCCCC1C(=O)O (stereo unspecified) | -
O=C1/C(=C/c2ccsc2)CS/C1=C\c1ccsc1 | 39%
COc1cc(O[C@@H]2O[C@H](COC3OCC(O)C(O)C3O)[C@@H](O)[C@H](O)[C@H]2O)cc(OC)c1OC (stereo partly specified) | -
O=C(NCCN1CCC(Cc2ccccc2)CC1)c1cc(-c2cccnc2)nc2ccccc12 | -
COc1ccc(/C=c2\sc3n(c2=O)CN(c2ccc4c(c2)OCO4)CN=3)cc1 | 31.0%
Clc1ccc(-c2nnc3ccc(Cl)nn23)cc1 | -
O=C(Nc1ccc(Cl)cc1[N+](=O)[O-])c1cccs1 | 33%
CCN(CC)c1cc(C)c2cc(NC(=O)c3cnccn3)ccc2n1 | -
Cc1ccc(-c2c(C#N)c(N)nc3c2CCCCCC3)cc1 | -
COc1ccc(OC)c(NC(=O)c2ccc(C)o2)c1 | -
CCOC(=O)C1=NN(c2ccc(Cl)cc2)C2C(=O)N(c3ccccc3Cl)C(=O)C12 (stereo unspecified) | -
CN(CCCc1cnn(C)c1)c1nc(-c2cccnc2)nc2c1cnn2C | 30.0%
O=C(O)CCN1C(=O)C(=O)C(=C(O)c2ccccc2)C1c1ccc(F)cc1 (stereo unspecified) | -
Cc1c(C(c2ccccc2)c2c(C)n(C)n(-c3ccccc3)c2=O)c(=O)n(-c2ccccc2)n1C | -
O=C1OCc2cc3cccc(O[C@@H]4O[C@H](CO)[C@@H](O)[C@H](O)[C@H]4O)c3c(O)c21 | -
COc1ccc(-n2ccc3ccccc32)cc1 | -
CC1=C(C(=O)Nc2ccc(F)cc2F)C(c2cccs2)C2=C(CC(C)(C)CC2=O)N1 (stereo unspecified) | -
Cc1ccc(SC(C)C(=O)NCc2cnn3ccccc23)cc1 (stereo unspecified) | -
Cc1nn(C(=O)CCN2C(=O)c3ccccc3C2=O)c(C)c1Br | -
CCCN(C(=O)Cc1c(C(=O)O)[nH]c2ccc(Cl)cc12)c1ccccc1F | -
Cc1nn(CCO)c(C)c1CN1C[C@@H]2[C@H](C1)[C@H]1CC[C@@H]2O1 | -
CC(=O)N1CCC(N2CC[C@H](c3nc4ccccc4s3)C2)CC1 | -
SMILES | ST2 inh
CC1CCN(C(=O)Cn2c(=O)n(-c3ccc(F)cc3F)c(=O)c3sccc32)CC1 | -
O=C1CCCN1C1CCCN(CCn2cc(Cl)cn2)C1 (stereo unspecified) | -
CC(C)(C)NC(=O)CN1C(=O)S/C(=C\c2ccccc2)C1=O | -
Cc1nn(-c2ccc([N+](=O)[O-])cc2)c(C)c1NS(=O)(=O)c1ccccc1 | -
COc1cccc(OC)c1C(=O)N1CCN=C1SCc1cccnc1 | -
NC(=O)C1CCN(S(=O)(=O)c2ccccc2[N+](=O)[O-])CC1 | -
COC(=O)c1c(NC(=O)COc2ccc(Cl)cc2Br)sc(C)c1C | -
CCOc1ccc(C2CC(=O)N3CN(c4ccccc4)CSC3=C2C#N)cc1 (stereo unspecified) | -
CC1(C)Cc2nc(NCCCO)c(C#N)cc2CO1 | -
